# Experimental data as given in publication PMC7862700, “An all-to-all approach to the identification of sequence-specific readers for epigenetic DNA modifications on cytosine”.
# Columns and labels:
# Test in all cases: DAPPL (digital affinity profiling via proximity ligation, sequencing); 10 mM Tris-HCl pH 7.5, 50 mM NaCl, 1 mM DTT, 4% glycerol, room temperature, 30 min; GST-TFs on glutathione beads, 16-mer random dsDNA library, 0.1% formaldehyde crosslink after washing; high values mean tight binding
# [1] = molecular target: T1, FLI1 (Homo sapiens, UniProt Q01543 1-452); details: protein: recombinant; tags: N-terminal GST; dsDNA, one strand shown
# T1 sequence: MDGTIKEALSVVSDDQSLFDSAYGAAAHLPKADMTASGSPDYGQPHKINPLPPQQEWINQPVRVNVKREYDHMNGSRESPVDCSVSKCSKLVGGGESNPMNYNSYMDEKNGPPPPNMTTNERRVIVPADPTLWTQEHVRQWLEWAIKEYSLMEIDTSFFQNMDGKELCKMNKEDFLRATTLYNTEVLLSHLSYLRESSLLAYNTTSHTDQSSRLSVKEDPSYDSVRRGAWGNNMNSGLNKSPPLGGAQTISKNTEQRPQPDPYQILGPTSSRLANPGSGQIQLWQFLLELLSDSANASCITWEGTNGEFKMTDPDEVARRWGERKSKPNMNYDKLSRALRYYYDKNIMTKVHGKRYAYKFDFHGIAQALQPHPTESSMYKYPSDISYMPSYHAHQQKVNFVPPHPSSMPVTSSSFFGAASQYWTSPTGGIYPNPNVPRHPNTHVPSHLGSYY
# How it was run: (§1)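 Human transcription factors carrying a GST fusion were produced in yeast, bound to glutathione beads, tagged with DNA barcodes and pooled together with a tag-only sample. Each pool was held with 200 nmole of a random double-stranded 16-mer DNA library in Tris/NaCl/DTT/glycerol buffer for 30 min at room temperature, then washed, crosslinked in 0.1% formaldehyde, proximity-ligated with BsaI/T4 ligase (1 h, 37 °C), PCR-amplified and sequenced on an Illumina NextSeq500. Binding signal is the read frequency of each hexamer for a given factor divided by its frequency in the tag-only sample.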
# [2] = molecular target: T2, ELK1 (Homo sapiens, UniProt P19419 1-428); details: protein: recombinant; tags: N-terminal GST; dsDNA, one strand shown
# T2 sequence: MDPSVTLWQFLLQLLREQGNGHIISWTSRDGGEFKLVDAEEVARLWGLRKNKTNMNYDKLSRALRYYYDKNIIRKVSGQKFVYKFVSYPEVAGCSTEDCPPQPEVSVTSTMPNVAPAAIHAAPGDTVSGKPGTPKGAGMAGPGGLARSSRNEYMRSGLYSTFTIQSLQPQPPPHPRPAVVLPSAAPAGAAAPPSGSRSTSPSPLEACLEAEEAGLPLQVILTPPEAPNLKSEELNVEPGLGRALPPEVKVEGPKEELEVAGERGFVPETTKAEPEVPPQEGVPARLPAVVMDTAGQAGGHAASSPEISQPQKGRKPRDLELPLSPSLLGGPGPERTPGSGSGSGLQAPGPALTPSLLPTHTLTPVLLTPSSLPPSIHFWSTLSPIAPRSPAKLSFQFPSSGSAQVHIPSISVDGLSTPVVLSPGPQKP
# How it was run: as §1
# [3] = molecular target: T3, GABPA (Homo sapiens, UniProt Q06546 1-454); details: protein: recombinant; tags: N-terminal GST; dsDNA, one strand shown
# T3 sequence: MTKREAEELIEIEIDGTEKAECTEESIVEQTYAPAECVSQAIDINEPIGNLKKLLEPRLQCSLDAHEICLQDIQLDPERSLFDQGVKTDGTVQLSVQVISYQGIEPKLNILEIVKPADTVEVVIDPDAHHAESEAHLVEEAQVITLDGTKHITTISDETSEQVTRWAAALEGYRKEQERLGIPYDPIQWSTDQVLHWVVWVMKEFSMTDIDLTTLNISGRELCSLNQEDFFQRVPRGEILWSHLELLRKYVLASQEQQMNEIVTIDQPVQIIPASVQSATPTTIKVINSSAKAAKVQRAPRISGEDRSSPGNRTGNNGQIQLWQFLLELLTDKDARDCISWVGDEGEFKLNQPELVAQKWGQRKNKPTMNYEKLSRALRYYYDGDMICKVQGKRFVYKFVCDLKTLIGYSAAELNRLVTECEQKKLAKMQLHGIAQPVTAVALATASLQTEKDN
# How it was run: as §1
# [4] = molecular target: T4, ERG (Homo sapiens, UniProt P11308 1-479); details: protein: recombinant; tags: N-terminal GST; dsDNA, one strand shown
# T4 sequence: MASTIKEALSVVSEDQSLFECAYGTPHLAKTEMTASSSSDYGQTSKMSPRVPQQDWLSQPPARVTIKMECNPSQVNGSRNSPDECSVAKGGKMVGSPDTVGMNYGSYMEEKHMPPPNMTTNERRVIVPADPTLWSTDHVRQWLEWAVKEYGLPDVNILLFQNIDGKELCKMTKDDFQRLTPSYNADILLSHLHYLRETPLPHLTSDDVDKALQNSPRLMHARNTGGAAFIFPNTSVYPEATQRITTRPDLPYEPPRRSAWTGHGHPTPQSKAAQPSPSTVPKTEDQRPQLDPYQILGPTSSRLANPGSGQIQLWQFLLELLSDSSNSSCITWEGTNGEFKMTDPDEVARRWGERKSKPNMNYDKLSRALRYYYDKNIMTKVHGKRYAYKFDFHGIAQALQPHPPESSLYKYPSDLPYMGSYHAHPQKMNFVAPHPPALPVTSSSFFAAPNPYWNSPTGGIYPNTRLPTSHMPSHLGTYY
# How it was run: as §1
# [5] = molecular target: ELF1 (Homo sapiens, UniProt P32519 1-619); details: protein: recombinant; tags: N-terminal GST; dsDNA, one strand shown
# How it was run: as §1
# [6] = molecular target: SPI1 (Homo sapiens, UniProt P17947 1-270); details: protein: recombinant; tags: N-terminal GST; dsDNA, one strand shown
# How it was run: as §1
# [7] = molecular target: SPIB (Homo sapiens, UniProt Q01892 1-262); details: protein: recombinant; tags: N-terminal GST; dsDNA, one strand shown
# How it was run: as §1
# [8] = molecular target: T5, ELK3 (Homo sapiens, UniProt P41970 1-407); details: protein: recombinant; tags: N-terminal GST; dsDNA, one strand shown
# T5 sequence: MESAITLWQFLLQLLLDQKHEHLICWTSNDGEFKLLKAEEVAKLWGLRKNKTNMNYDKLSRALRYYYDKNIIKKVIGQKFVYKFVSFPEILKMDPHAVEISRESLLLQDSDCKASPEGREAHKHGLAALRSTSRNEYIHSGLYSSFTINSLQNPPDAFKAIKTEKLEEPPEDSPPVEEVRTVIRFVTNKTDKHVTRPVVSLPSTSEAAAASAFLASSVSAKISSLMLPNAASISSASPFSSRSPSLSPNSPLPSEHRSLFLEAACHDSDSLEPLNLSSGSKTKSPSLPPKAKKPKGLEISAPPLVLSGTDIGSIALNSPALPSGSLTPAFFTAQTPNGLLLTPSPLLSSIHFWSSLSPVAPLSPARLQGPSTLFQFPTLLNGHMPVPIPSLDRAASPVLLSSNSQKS
# How it was run: as §1
# [9] = molecular target: T6, FEV (Homo sapiens, UniProt Q99581 1-238); details: protein: recombinant; tags: N-terminal GST; dsDNA, one strand shown
# T6 sequence: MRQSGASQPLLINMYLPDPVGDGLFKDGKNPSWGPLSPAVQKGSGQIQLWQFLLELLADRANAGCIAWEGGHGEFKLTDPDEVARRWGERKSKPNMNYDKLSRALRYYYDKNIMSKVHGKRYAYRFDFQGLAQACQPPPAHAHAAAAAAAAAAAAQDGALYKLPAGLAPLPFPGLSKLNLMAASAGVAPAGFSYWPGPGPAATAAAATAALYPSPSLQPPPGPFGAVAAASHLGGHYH
# How it was run: as §1
# [10] = molecular target: ETV5 (Homo sapiens, UniProt P41161 1-510); details: protein: recombinant; tags: N-terminal GST; dsDNA, one strand shown
# How it was run: as §1
# [11] = molecular target: HSF1 (Homo sapiens, UniProt Q00613 1-529); details: protein: recombinant; tags: N-terminal GST; chain copies: 3; dsDNA, one strand shown
# How it was run: as §1
# [12] = molecular target: T7, SPIC (Homo sapiens, UniProt Q8N5J4 1-248); details: protein: recombinant; tags: N-terminal GST; dsDNA, one strand shown
# T7 sequence: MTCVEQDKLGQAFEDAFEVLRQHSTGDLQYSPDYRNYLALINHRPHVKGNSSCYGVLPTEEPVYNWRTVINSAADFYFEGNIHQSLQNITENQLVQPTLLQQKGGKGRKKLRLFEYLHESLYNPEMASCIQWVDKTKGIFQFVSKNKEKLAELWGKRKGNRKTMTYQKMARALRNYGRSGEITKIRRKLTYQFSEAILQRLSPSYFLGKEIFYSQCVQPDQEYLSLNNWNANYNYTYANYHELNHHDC
# How it was run: as §1
# [13] = molecular target: ELF4 (Homo sapiens, UniProt Q99607 1-663); details: protein: recombinant; tags: N-terminal GST; dsDNA, one strand shown
# How it was run: as §1
# [14] = molecular target: T8, ELK4 (Homo sapiens, UniProt P28324-2 1-405); details: protein: recombinant; tags: N-terminal GST; dsDNA, one strand shown
# T8 sequence: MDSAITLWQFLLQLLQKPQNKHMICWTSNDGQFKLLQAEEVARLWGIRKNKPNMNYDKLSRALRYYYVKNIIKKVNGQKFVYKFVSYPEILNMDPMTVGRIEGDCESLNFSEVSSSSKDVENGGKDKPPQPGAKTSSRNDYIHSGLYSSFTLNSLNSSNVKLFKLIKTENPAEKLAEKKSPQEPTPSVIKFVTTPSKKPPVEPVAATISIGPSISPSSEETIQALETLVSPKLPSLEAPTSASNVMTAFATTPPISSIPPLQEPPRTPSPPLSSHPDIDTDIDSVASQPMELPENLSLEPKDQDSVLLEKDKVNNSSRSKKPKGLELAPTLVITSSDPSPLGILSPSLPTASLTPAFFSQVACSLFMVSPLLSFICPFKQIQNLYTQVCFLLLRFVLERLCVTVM
# How it was run: as §1
# [15] = molecular target: T9, ETV2 (Homo sapiens, UniProt O00321 1-342); details: protein: recombinant; tags: N-terminal GST; dsDNA, one strand shown
# T9 sequence: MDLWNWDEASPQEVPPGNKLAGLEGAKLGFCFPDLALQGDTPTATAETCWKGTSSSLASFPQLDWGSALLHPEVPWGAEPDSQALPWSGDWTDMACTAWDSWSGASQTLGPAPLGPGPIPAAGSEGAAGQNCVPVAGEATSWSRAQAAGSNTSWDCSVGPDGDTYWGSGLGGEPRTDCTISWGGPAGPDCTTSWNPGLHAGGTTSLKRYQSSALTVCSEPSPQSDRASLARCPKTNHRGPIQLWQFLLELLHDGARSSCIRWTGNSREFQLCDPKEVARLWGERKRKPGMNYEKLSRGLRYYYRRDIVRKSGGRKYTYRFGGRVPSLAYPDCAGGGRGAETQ
# How it was run: as §1
# [16] = molecular target: T10, ELF3 (Homo sapiens, UniProt P78545 1-371); details: protein: recombinant; tags: N-terminal GST; dsDNA, one strand shown
# T10 sequence: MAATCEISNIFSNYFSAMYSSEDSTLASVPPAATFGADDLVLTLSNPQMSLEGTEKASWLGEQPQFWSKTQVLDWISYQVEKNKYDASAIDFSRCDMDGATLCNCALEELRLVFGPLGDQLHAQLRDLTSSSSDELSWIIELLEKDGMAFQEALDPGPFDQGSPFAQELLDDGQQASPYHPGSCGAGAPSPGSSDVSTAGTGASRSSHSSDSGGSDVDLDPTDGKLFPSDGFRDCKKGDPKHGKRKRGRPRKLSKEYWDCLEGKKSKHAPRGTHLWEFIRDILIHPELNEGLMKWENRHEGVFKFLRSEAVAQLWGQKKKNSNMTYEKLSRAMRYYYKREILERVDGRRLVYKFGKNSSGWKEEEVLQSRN
# How it was run: as §1
# [17] = molecular target: ETV1 (Homo sapiens, UniProt P50549 1-477); details: protein: recombinant; tags: N-terminal GST; dsDNA, one strand shown
# How it was run: as §1
# Chain of HSF1 (Q00613 whole entry): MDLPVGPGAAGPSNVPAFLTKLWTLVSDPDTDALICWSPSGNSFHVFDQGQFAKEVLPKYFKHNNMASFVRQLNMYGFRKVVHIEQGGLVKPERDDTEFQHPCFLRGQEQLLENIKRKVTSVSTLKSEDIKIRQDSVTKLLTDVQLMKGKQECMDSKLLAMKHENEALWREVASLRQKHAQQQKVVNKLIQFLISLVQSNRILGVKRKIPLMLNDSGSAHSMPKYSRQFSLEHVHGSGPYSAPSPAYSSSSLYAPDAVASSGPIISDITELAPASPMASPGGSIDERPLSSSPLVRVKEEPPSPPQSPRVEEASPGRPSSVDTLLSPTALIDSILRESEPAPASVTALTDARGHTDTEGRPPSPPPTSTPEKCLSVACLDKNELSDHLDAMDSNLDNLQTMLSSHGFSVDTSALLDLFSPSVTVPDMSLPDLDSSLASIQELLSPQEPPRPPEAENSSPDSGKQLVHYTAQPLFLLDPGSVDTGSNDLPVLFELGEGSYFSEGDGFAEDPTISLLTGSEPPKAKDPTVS
# Chain of SPIB (Q01892 whole entry): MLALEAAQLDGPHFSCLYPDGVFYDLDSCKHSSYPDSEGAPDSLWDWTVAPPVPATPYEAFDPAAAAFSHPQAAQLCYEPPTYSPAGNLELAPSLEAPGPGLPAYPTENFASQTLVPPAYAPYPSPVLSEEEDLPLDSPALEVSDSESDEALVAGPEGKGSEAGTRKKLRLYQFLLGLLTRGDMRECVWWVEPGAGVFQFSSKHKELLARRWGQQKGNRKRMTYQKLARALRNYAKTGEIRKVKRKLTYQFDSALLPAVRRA
# Chain of ETV1 (P50549 whole entry): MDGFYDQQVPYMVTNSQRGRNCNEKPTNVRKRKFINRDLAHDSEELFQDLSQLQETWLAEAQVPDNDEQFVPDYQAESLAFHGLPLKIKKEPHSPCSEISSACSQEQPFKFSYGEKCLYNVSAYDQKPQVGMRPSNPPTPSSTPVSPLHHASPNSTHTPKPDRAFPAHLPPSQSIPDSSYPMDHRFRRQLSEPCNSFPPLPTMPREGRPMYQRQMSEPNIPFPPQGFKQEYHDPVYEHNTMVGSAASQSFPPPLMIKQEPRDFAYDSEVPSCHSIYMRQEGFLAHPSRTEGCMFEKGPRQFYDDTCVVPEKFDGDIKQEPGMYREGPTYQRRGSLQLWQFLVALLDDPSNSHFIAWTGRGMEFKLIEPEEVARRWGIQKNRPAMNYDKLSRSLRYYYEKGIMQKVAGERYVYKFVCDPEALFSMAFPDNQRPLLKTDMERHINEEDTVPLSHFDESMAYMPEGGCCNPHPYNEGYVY
# Chain of ELF1 (P32519 whole entry): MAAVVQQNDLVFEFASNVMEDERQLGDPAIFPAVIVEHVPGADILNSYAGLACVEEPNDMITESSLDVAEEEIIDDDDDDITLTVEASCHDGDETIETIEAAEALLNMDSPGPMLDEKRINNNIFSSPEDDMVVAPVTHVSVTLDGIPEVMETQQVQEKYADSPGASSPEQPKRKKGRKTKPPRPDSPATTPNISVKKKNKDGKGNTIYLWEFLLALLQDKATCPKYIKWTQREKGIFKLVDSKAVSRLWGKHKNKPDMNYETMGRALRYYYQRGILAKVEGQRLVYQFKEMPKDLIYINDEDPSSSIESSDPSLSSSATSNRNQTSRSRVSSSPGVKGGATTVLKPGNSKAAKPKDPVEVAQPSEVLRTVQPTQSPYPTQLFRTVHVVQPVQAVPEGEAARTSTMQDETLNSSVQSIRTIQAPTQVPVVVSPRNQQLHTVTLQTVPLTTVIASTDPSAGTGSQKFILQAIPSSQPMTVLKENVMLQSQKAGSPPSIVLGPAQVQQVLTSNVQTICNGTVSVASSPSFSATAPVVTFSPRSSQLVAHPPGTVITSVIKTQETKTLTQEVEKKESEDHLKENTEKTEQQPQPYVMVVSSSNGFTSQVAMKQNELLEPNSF
# Chain of ELF4 (Q99607 whole entry): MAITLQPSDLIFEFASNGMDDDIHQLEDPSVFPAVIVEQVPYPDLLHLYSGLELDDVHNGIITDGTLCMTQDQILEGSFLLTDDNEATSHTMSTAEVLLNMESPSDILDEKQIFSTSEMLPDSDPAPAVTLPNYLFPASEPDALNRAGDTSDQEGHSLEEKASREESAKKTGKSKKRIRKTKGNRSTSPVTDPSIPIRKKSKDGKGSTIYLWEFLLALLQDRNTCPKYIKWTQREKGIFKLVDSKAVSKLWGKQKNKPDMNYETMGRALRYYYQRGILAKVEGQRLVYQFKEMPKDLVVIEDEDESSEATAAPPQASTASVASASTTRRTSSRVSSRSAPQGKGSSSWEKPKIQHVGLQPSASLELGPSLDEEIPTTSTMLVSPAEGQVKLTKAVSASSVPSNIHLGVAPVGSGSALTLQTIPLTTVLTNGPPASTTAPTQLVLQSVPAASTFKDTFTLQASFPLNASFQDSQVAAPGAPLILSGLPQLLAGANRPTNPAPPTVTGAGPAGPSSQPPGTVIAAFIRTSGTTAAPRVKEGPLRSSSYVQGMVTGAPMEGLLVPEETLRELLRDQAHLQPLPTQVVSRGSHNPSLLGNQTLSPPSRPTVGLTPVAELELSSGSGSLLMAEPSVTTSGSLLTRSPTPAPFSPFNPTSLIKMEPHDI
# Chain of ETV5 (P41161 whole entry): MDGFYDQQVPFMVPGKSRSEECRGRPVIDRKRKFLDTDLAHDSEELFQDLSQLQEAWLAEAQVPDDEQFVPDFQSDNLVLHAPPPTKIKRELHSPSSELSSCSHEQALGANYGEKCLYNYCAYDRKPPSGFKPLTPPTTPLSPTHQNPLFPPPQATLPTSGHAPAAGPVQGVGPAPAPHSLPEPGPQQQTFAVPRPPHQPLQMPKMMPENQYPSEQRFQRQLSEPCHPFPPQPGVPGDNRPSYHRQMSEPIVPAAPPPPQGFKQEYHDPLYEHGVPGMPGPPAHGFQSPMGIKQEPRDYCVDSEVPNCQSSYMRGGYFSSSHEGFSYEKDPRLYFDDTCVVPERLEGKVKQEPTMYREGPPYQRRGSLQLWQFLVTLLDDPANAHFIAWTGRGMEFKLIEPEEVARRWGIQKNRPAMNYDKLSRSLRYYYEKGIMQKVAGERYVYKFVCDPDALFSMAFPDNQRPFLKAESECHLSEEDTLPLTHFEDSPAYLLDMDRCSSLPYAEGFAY
sequence,measurement,setting,value
ACACGA,binding signal,[1],"1.08 fold enrichment (6-mer frequency, TF over GST control)"
same,binding signal,[2],"1.1 fold enrichment (6-mer frequency, TF over GST control)"
same,binding signal,[3],"1.11 fold enrichment (6-mer frequency, TF over GST control)"
same,binding signal,[4],"1.02 fold enrichment (6-mer frequency, TF over GST control)"
same,binding signal,[5],"1.1 fold enrichment (6-mer frequency, TF over GST control)"
same,binding signal,[6],"1.07 fold enrichment (6-mer frequency, TF over GST control)"
same,binding signal,[7],"1.04 fold enrichment (6-mer frequency, TF over GST control)"
same,binding signal,[8],"1.1 fold enrichment (6-mer frequency, TF over GST control)"
same,binding signal,[9],"1.1 fold enrichment (6-mer frequency, TF over GST control)"
same,binding signal,[10],"1.15 fold enrichment (6-mer frequency, TF over GST control)"
same,binding signal,[11],"1.02 fold enrichment (6-mer frequency, TF over GST control)"
same,binding signal,[12],"1.11 fold enrichment (6-mer frequency, TF over GST control)"
same,binding signal,[13],"1.2 fold enrichment (6-mer frequency, TF over GST control)"
same,binding signal,[14],"1.16 fold enrichment (6-mer frequency, TF over GST control)"
same,binding signal,[15],"1.08 fold enrichment (6-mer frequency, TF over GST control)"
same,binding signal,[16],"1.01 fold enrichment (6-mer frequency, TF over GST control)"
same,binding signal,[17],"1.1 fold enrichment (6-mer frequency, TF over GST control)"
